The supplement of paper PMC6555819

Columns and labels:
Test in all cases: PBM binding z-score (relative to random genomic background probes); higher = stronger binding; sequences stand for … in GC…GCGATTGACAGCGTAGAATGAAGG
[1] = tested on: FXR:RXRa (NR concentration 270 nM, RXRa partner concentration 90 nM)
In short: (§1)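 Scanned fluorescence from custom Agilent 4×180K protein-binding microarrays was regression-normalized. Binding z-scores use random background probes as reference. Ligand-free nuclear receptor dimers were incubated on the arrays for 1 h and detected with antibodies against each partner (one per run).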

[2] = tested on: LXRa:RXRa (NR concentration 270 nM, RXRa partner concentration 90 nM)
In short: as §1

[3] = tested on: LXRa homodimer (NR concentration 270 nM)
In short: as §1

[4] = tested on: LXRb:RXRa (NR concentration 270 nM, RXRa partner concentration 90 nM)
In short: as §1

[5] = tested on: LXRb homodimer (NR concentration 270 nM)
In short: as §1

[6] = tested on: PPARa:RXRa (NR concentration 270 nM, RXRa partner concentration 90 nM)
In short: as §1

[7] = tested on: PPARg:RXRa (NR concentration 180 nM, RXRa partner concentration 90 nM)
In short: as §1

[8] = tested on: PPARg:RXRa 270nM:90nM, anti-RXR (NR concentration 270 nM, RXRa partner concentration 90 nM)
In short: as §1

[9] = tested on: PPARg:RXRa 30nM:10nM, anti-RXR (NR concentration 30 nM, RXRa partner concentration 10 nM)
In short: as §1

[10] = tested on: PPARg:RXRa 90nM:30nM, anti-RXR (NR concentration 90 nM, RXRa partner concentration 30 nM)
In short: as §1

[11] = tested on: PPARg:RXRa DBDmut IVT, anti-RXR (DBD mutation: RXRa K156A/R161A, NR concentration 270 nM, RXRa partner concentration 90 nM)
In short: as §1

[12] = tested on: PPARg:RXRa IVT, anti-PPARg (NR concentration 270 nM, RXRa partner concentration 90 nM)
In short: as §1

[13] = tested on: PPARg DBDmut:RXRa IVT, anti-PPARg (DBD mutation: PPARg1 K132A/R137A, NR concentration 270 nM, RXRa partner concentration 90 nM)
In short: as §1

[14] = tested on: PPARg DBDmut IVT, anti-PPARg (DBD mutation: PPARg1 K132A/R137A, NR concentration 270 nM)
In short: as §1

[15] = tested on: PPARg homodimer (NR concentration 180 nM)
In short: as §1

[16] = tested on: PXR:RXRa (NR concentration 270 nM, RXRa partner concentration 90 nM)
In short: as §1

[17] = tested on: PXR homodimer (NR concentration 270 nM)
In short: as §1

[18] = tested on: RARa:RXR (NR concentration 270 nM, RXRa partner concentration 90 nM)
In short: as §1

[19] = tested on: RARa homodimer (NR concentration 270 nM)
In short: as §1

[20] = tested on: RARb:RXRa (NR concentration 270 nM, RXRa partner concentration 90 nM)
In short: as §1

Row | Sequence | PBM binding z-score [1] | PBM binding z-score [2] | PBM binding z-score [3] | PBM binding z-score [4] | PBM binding z-score [5] | PBM binding z-score [6] | PBM binding z-score [7] | PBM binding z-score [8] | PBM binding z-score [9] | PBM binding z-score [10] | PBM binding z-score [11] | PBM binding z-score [12] | PBM binding z-score [13] | PBM binding z-score [14] | PBM binding z-score [15] | PBM binding z-score [16] | PBM binding z-score [17] | PBM binding z-score [18] | PBM binding z-score [19] | PBM binding z-score [20]
1 | CGAACTAGGTCACAGAGGTCAAAGTCCGTGCGTA | 7.51 | 6.91 | 7.06 | 6.5 | 1.96 | 6.56 | 10.2 | 8.5 | 7.02 | 8.62 | 8.62 | 8.94 | 8.99 | 6.82 | 9.8 | 6.92 | 13.2 | 7.77 | 5.26 | 5.23
2 | TAGCCTGGGTCAGATCGGGCCAGTATACGCTATA | 1.63 | 0.208 | -0.918 | 0.153 | -0.84 | 1.32 | 0.579 | 0.64 | -0.488 | 0.167 | -0.428 | 0.885 | -0.83 | -0.762 | -0.849 | 0.931 | -0.947 | 0.69 | -0.739 | 2.33
3 | ACTATTAGTTGACTTAGGGCAACCGATACGACGC | 0.119 | 0.0991 | -0.0501 | 0.277 | 0.41 | 0.0707 | 0.995 | 0.159 | 0.448 | 0.379 | -0.304 | 0.722 | 1.07 | 1.09 | -0.697 | 0.217 | 0.409 | 0.353 | 0.643 | 0.958
4 | AATACAGGGCCATCGTAGGCCAGAGTACGCACAG | 0.0639 | 0.221 | -0.132 | -0.283 | -0.499 | 0.0726 | 0.954 | -0.0465 | -0.14 | -0.0369 | 0.0782 | 0.608 | 0.846 | -0.0733 | -0.388 | -0.255 | -0.169 | -0.00731 | 0.00973 | 0.931
5 | GCTGCTAGGTCAACTGATGGTAAGCTAAAGCTCG | 3.67 | 2.53 | -0.233 | 1.66 | -0.0534 | 3.56 | 2.6 | 2.85 | 0.773 | 2.04 | 5.03 | 3.79 | -0.843 | -0.572 | 1.33 | 1.29 | -0.824 | 2.02 | 0.282 | 4.06
6 | AGAATGAGGTTAAGATCAGGGATACAGAATACAT | 2.25 | 1.75 | 0.0573 | 1.78 | 0.0208 | 3.7 | 2.77 | 2.46 | 0.866 | 1.71 | 3.07 | 2.89 | 0.847 | 0.843 | 0.828 | 1.23 | 0.547 | 2.08 | 0.49 | 1.92
7 | TCATATAGCTAATACAGGTGAAAGTCGGCATCTA | 0.322 | 0.835 | 0.0705 | 0.543 | -0.0868 | 1.17 | 0.706 | 1.77 | 3.13 | 2.35 | 1.68 | 0.828 | 0.761 | 0.528 | 0.511 | 0.475 | -0.0901 | 0.626 | 0.67 | 0.139
8 | TCATATAGGGAAAAGGTGAAAGTCGGTGTGGTAA | 1.4 | 1.47 | 0.577 | 1.64 | 0.109 | 4.56 | 7.27 | 7.61 | 6.66 | 8.2 | 3.91 | 3.56 | 0.616 | 0.751 | 1.68 | 1.21 | 0.873 | 2.17 | 1.17 | 1.9
9 | TAGCCTAGGTCATGGGCAAGTATACCACGCGAAC | 4.43 | 3.35 | 0.241 | 2.46 | -0.306 | 4.37 | 3.93 | 3.3 | 0.879 | 2.22 | 1.64 | 3.48 | -0.144 | 0.186 | 1.13 | 1.51 | -0.303 | 2.48 | -0.000605 | 4.09
10 | CCGCCTGGGGCAAAGGTTACCATACTCAGTACGA | 1.58 | 1.77 | 0.256 | 2.07 | -1.01 | 4.22 | 7.52 | 7.16 | 5.72 | 7.35 | 0.0766 | 3.23 | -0.483 | -0.8 | 2.34 | 2.62 | -0.268 | 4.07 | 0.0335 | 2.47
11 | TCATATAGGTAATACAGTTGAAAGTCGGCATCTA | 1.56 | 1.24 | 0.63 | 1.2 | 0.422 | 1.56 | 1.32 | 2.56 | 4.01 | 3.39 | 4.07 | 2.33 | 1.55 | 1.26 | 1.26 | 1.11 | 0.75 | 1.51 | 2.05 | 0.685
12 | TCTTGTAGATCAGCAGGTTAAGATAGCTGGCCAA | -0.0531 | 0.217 | -0.176 | 0.312 | -0.375 | 0.692 | -0.179 | 1.28 | 2.71 | 1.95 | 1.75 | 0.446 | 0.0165 | 0.121 | 0.155 | 0.31 | -0.37 | 0.429 | -0.336 | 0.168
13 | ATAGGTAGGTTAAGGGTCATTCAGGTTGGTTCGC | 5.35 | 5.02 | 3.31 | 4.83 | 2.47 | 5.86 | 9.73 | 8.69 | 8.35 | 9.51 | 3.71 | 5.35 | 3.33 | 1.88 | 4.75 | 5.63 | 3.61 | 6.1 | 3.3 | 3.83
14 | ACTTACGGGTCAATGAGGTTATAGCACGCGTATA | 5.51 | 4.96 | 0.962 | 4.08 | 1.04 | 5.25 | 4.45 | 4.61 | 2.44 | 3.5 | 3.32 | 3.66 | 1.87 | 1.58 | 1.79 | 4.89 | 2.68 | 4.53 | 1.1 | 3.86
15 | CCTACTGGGCCAAAAAGGTCATTCATGCCGATAA | 3.81 | 4.85 | 4.27 | 4.54 | 0.914 | 4.85 | 3.37 | 4.13 | 1.87 | 3.58 | 3.69 | 3.97 | -0.431 | 0.123 | 4.57 | 5.41 | 4.84 | 5.86 | 2.12 | 4.22
16 | GTACCAAGGTGAATAAGTCGTTGATGAGTAGGCG | 0.544 | 0.243 | -0.143 | -0.0627 | -0.489 | 0.853 | 0.832 | 0.279 | 0.154 | -0.268 | 1.47 | 1.77 | -0.113 | 0.912 | 0.706 | -0.129 | 0.166 | 0.233 | 0.8 | 1.27
17 | AAGACAGGGTCATCGTAGGCCAGAGTACGCACAG | 7.28 | 5.76 | 0.0665 | 4.06 | 0.0441 | 6.02 | 5.91 | 5.77 | 2.38 | 3.94 | 1.48 | 2.99 | 0.884 | 0.174 | 1.25 | 4.95 | 0.0301 | 4.92 | 0.453 | 4.23
